Where “and” joins values, the source holds several entries; their conditions need not be identical. Equal entries are not always repeated. Inconclusive results are not listed. Where a call stands in place of a potency, no number is given. The source holds several records for some structures; these can differ, active in one and inactive in another. Calls of active or inactive are those of the source. Unless noted, calls come from the whole dose curve; as a rule, active = well fitted curve in the direction sought with a large enough effect; inconclusive = small, poorly fitted or top-dose-only effect, or another doubt; inactive = no such curve, though single readings can be large; an effect the other way counts as inactive or inconclusive.
Key:
[1] = molecular target: Calcium and integrin-binding protein 1 (Homo sapiens) (UniProt Q99828); assay: Primary qHTS for Identification of Calcium Integrin Binding Protein 1 (CIB1) Competitor (AID 1508620);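 note: GST tagged CIB1 binding a fluorescein labelled alphaIIb integrin peptide tracer; top concentration of the series differs between compounds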
Sequence of Calcium and integrin-binding protein 1 (Homo sapiens) (Q99828 whole entry, looked up): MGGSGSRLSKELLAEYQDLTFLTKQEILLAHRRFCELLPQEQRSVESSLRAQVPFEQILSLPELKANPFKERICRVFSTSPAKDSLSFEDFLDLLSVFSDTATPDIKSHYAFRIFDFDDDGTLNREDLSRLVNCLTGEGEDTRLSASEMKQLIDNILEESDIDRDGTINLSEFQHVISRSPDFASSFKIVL
Method in brief: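 Fluorescence polarization competition: GST-tagged CIB1 (1 uM final) preincubated with compound 15 min at room temperature, then FITC-labelled alphaIIb peptide (100 nM final) added. After 15 min at room temperature, polarization read at Ex 480/Em 540.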

[2] = molecular target: Cytochrome P450 2D6 (Homo sapiens) (UniProt P10635); assay: Cytochrome P450 family 2 subfamily D member 6 (CYP2D6) small molecule antagonists: luciferase biochemical (cell-free) qHTS assay (AID 1645840; active = well fitted curve in the direction sought with a large enough effect in the repeat runs; an effect the other way counts as inactive or inconclusive; note: nearly all actives have a fitted effect of over 55% in size; note: potency is the fitted concentration of half-maximal effect)
Sequence of Cytochrome P450 2D6 (Homo sapiens) (P10635 whole entry, looked up): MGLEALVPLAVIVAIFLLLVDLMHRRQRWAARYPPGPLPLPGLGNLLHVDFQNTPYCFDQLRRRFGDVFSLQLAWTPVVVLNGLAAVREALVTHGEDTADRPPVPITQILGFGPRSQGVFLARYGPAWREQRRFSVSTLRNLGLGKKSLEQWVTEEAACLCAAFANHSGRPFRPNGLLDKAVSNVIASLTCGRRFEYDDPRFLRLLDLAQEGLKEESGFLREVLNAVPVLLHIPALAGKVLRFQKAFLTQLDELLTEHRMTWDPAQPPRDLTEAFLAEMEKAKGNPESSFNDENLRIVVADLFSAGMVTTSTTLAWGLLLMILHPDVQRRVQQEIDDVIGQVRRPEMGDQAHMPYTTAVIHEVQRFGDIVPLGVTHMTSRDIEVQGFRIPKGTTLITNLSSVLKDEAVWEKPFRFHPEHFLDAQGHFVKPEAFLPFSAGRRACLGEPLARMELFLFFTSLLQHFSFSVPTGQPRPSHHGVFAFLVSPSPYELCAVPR
Method in brief: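 P450-Glo CYP2D6 system: proluciferin substrate converted by enzyme to luciferin, read by luminescence proportional to activity. Enzyme-substrate mix with compound 10 min at room temperature, then NADPH regeneration 1 h before detection reagent.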

[3] = molecular target: Cytochrome P450 2C9 (Homo sapiens) (UniProt P11712); assay: Cytochrome P450 family 2 subfamily C member 9 (CYP2C9) small molecule antagonists: luciferase biochemical (cell-free) qHTS assay (AID 1645842; active = well fitted curve in the direction sought with a large enough effect in the repeat runs; an effect the other way counts as inactive or inconclusive; note: nearly all actives have a fitted effect of over 55% in size; note: potency is the fitted concentration of half-maximal effect)
Sequence of Cytochrome P450 2C9 (Homo sapiens) (P11712 whole entry, looked up): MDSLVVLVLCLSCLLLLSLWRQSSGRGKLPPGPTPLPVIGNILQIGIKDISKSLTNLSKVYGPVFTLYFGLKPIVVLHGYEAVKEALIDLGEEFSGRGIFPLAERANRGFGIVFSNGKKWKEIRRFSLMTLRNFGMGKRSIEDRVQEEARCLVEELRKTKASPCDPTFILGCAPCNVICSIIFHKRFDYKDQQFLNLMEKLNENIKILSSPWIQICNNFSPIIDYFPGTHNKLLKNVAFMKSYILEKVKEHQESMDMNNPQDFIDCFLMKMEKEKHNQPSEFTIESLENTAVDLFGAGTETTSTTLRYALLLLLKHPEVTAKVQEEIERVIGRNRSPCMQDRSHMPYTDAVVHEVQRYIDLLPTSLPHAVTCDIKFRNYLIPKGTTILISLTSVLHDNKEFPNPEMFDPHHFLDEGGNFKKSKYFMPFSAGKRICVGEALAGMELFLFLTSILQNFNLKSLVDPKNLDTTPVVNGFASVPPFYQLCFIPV
Method in brief: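 P450-Glo CYP2C9 system: proluciferin substrate with enzyme in mix containing 0.4% BSA, 10 min at room temperature, then NADPH regeneration solution added and incubated 1 h at 37C. Detection reagent stopped reaction; luminescence read after 20 min as RLU.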

[4] = Primary qHTS for inhibitors of nuclear receptor binding SET domain protein 2 (NSD2) in an isogenic RCH-ACV NSD2 p.E1099K mutant (9B) (AID 1645876); note: nearly all actives have a fitted effect of over 70% in size; note: potency is the fitted concentration of half-maximal effect

Structure (SMILES) | Potency [1] | Potency [2] | Potency [3] | Potency [4]
Cc1ccccc1-n1c([C@H](C)Nc2nc(N)nc3nc[nH]c23)nc2cccc(C)c2c1=O | inactive | 16.9 µM (active) | 1.34 µM (active) | 0.0649 µM (active)
O=[N+]([O-])c1cccc2[nH]c(CNc3nc(N4CCOCC4)nc4c3ncn4-c3ccsc3)nc12 | inactive | inactive | 0.952 µM (active) | 0.0649 µM (active)
Cn1c2ccc(F)cc2c2c(C(=O)N3CCCC3)cn(-c3ccccc3)c(=O)c21 | inactive | inactive | 1.51 µM (active) | inactive
CC(C)(C)c1cc(Br)cc([C@H](CC(=O)O)NC(=O)CNC(=O)c2cc(O)cc(NC3=NCC(O)CN3)c2)c1 (some centres undefined) | inactive | inactive | inactive | inactive
COc1ccc(-c2ccc3c(N4CCOCC4)nc(N4CC(C)OC(C)C4)nc3n2)cc1CO (centres undefined) | inactive | inactive | 6.74 µM (active) | 0.205 µM (active)
CN(C)C1CCN(C(=O)c2ccc(NC(=O)Nc3ccc(-c4nc(N5CCOCC5)nc(N5CCOCC5)n4)cc3)cc2)CC1 | inactive | inactive | inactive | 0.0417 µM (active)
COc1ccc(-c2ccc(-c3cn(C(=O)N4CCCCC4c4ccccc4)nn3)cc2)cc1 (centres undefined) | inactive | inactive | 2.13 µM (active) | inactive
CC1(C)CC(NC(=O)C(=O)Nc2ccc(Br)cc2)CC(C)(C)N1 | inactive | inactive | inactive | 8.17 µM (active)
CC(NC(=O)C(O)C(C)C)C(=O)NC1C(=O)N(C)CCc2ccccc21 (centres undefined) | inactive | inactive | inactive | inactive
COc1ccc(Oc2cc(C)c(-c3csc(NC(=O)c4ccncc4)n3)c(C)c2)cc1 | inactive | 3.01 µM (active) | 4.77 µM (active) | 0.163 µM (active)
O=C(/C=C/c1cccc(S(=O)(=O)Nc2ccccc2)c1)NO | inactive | 21.3 µM (active) | 10.7 µM (active) | 356 nM (active) and 296 nM (active)
CN(c1ccccc1CNc1nc(Nc2ccc3c(c2)CC(=O)N3)ncc1C(F)(F)F)S(C)(=O)=O | inactive | 23.9 µM (active) | 1.51 µM (active) | 1.29 µM (active)
Cn1cc(-c2ccc3nnc(Sc4ccc5nn(C)cc5c4)n3n2)cn1 | inactive | inactive | 4.77 µM (active) | inactive
O=C(Nc1ccc(S(=O)(=O)Nc2nccs2)cc1)C(c1ccccc1)c1ccccc1 | inactive | 19 µM (active) | 0.674 µM (active) | inactive
Cc1nc(C)c(-c2ccc(C3CCC(CC(=O)O)CC3)cc2)nc1C(N)=O (centres undefined) | inactive | inactive | inactive | inactive
COc1ccc([C@H]2CNC(=O)C2)cc1OC1CCCC1 | inactive | inactive | inactive | inactive
COc1ccc2[nH]c3c(-c4cccc5ccccc45)nccc3c2c1 | inactive | 0.0151 µM (active) | 1.51 µM (active) | 0.916 µM (active)
COC(=O)CC1CC(c2ccc(O)cc2)=NO1 (centres undefined) | inactive | inactive | inactive | inactive
CN1CCN(Cc2ccc(-c3cnc4[nH]cc(-c5ccc6[nH]ccc6c5)c4c3)cc2)CC1 | inactive | 2.13 µM (active) | 12 µM (active) | 1.45 µM (active)
COc1cc(N2CCOCC2)ccc1Nc1ncc(Cl)c(Nc2ccccc2NS(C)(=O)=O)n1 | inactive | 15.1 µM (active) | inactive | 1.15 µM (active)
COc1cc2nc(N3CCCC3)nc(NCCCCCN3CCCC3)c2cc1OC | inactive | 4.77 µM (active) | inactive | 4.59 µM (active)
COc1c(Nc2ncc(Cl)c(N[C@H]3[C@@H](C(N)=O)[C@@H]4C=C[C@H]3C4)n2)ccc2c1CC[C@@H](N1CCOCC1)CC2 | inactive | 19 µM (active) | 6.01 µM (active) | 3.25 µM (active)
Cc1[nH]c2ccccc2c1C1=C(NCCc2ccc(F)cc2)C(=O)N(C)C1=O | inactive | 4.25 µM (active) | 0.379 µM (active) | 6.49 µM (active)
CCN1CCN(Cc2ccc(NC(=O)Nc3ccc(Oc4cc(NC)ncn4)cc3)cc2C(F)(F)F)CC1 | inactive | 10.7 µM (active) | inactive | 3.65 µM (active) and 2.35 µM (active)
O=C(O)CC1CCC(c2ccc(-c3ccc4nc(C(=O)NCc5ccc(OC(F)(F)F)cc5)cn4c3)cc2)CC1 (centres undefined) | inactive | inactive |  | inactive
CCN(Cc1cccnc1)C(=O)CN(c1ccc(OC)nc1)S(=O)(=O)c1ccccc1C | inactive | inactive | 19 µM (active) | inactive
CNC(=O)c1ccccc1Nc1nc(Nc2ccc3c(c2OC)CCCC(N2CCN(CCO)CC2)C3)ncc1Cl (centres undefined) | inactive | 15.1 µM (active) | inactive | 6.49 µM (active)
CN(C)c1nc(NC2CCC(NC(=O)c3ccc(F)c(F)c3)CC2)nc2ccccc12 (centres undefined) | inactive | 5.35 µM (active) |  | 6.49 µM (active)

Structure (SMILES) | Potency [1] | Potency [2] | Potency [3] | Potency [4]
CC1COC(Nc2ccc3ncnc(Nc4ccc(OCc5nccs5)c(Cl)c4)c3c2)=N1 (centres undefined) | inactive | 10.7 µM (active) | 10.7 µM (active) | 16.3 µM (active)
Cc1cccc(S(=O)(=O)N2CCC[C@@H]2CCN2CCC(C)CC2)c1 | inactive | 2.39 µM (active) | inactive | inactive
C[C@@H]1CN(Cc2ccccc2)C[C@H]1c1nc2c(cnn2C2CCOCC2)c(=O)[nH]1 | inactive | inactive | inactive | inactive
Cc1cc(C)c(CNC(=O)c2cc(-c3ccc(CN4CCOCC4)cc3)cc3c2cnn3C2CCCC2)c(=O)[nH]1 | inactive | inactive | 2.39 µM (active) | inactive and 18.6 µM (active)
CNC(=O)c1ccccc1Nc1nc(Nc2ccc(N3CCNCC3)cc2)ncc1Cl | inactive | inactive | 6.01 µM (active) | 0.103 µM (active)
CN1CCc2nc(C(=O)N[C@@H]3C[C@@H](C(=O)N(C)C)CC[C@@H]3NC(=O)C(=O)Nc3ccc(Cl)cn3)sc2C1 | inactive | inactive | inactive | inactive
Cc1[nH]c2ccccc2c1CCNC(=O)c1ccccc1F | inactive | 21.3 µM (active) |  | inactive
CC(C)[C@@](C)(O)[C@@H]1CN(c2nc(-c3[nH]nc4ncccc34)c(F)cc2Cl)CCN1 | inactive | 0.849 µM (active) | 12 µM (active) | 6.49 µM (active)
O=C(c1cccc(Cl)c1F)N1CCN(Cc2cccc(Nc3nccs3)n2)CC1 | inactive | 1.69 µM (active) | 3.38 µM (active) | 0.817 µM (active)
CC(C)c1nc(-c2ccc(NC(=O)Nc3cccc(C(F)(F)F)c3)c3ccccc23)c2c(N)nccn12 | inactive | 0.0674 µM (active) | 0.301 µM (active) | 0.578 µM (active)
Cn1c(=O)n(-c2ccc(C(C)(C)C#N)cc2)c2c3cc(C#Cc4cccnc4)ccc3ncc21 | inactive | inactive | 0.522 µM (active) | 0.0178 µM (active)
N#CC(c1ccnc(OCc2ccc(CN3CCOCC3)cc2)n1)c1nc2ccccc2s1 (centres undefined) | inactive | inactive | 10.7 µM (active) | inactive
COc1cc(NC(=O)Nc2cccc(CNC(=O)O[C@H]3CCOC3)c2)ccc1-c1cnco1 | inactive | 0.338 µM (active) | 0.0379 µM (active) | 0.459 µM (active)
CN[C@H](C(=O)N[C@H](C(=O)N(C)[C@H](/C=C(\C)C(=O)O)C(C)C)C(C)(C)C)C(C)(C)c1ccccc1 | inactive | inactive |  | inactive
Cc1ccc(NC(=O)Nc2cc(C(F)(F)F)ccc2F)cc1Nc1ccc2c(c1)NC(=O)/C2=C\c1ccc[nH]1 | inactive | inactive | inactive | 11.5 µM (active) and 16.6 µM (active)
O=C(CC(c1ccccc1)c1ccccc1)N1CCN(C(c2ccccc2)c2ccccc2)CC1 | inactive | inactive | 4.77 µM (active) | 7.28 µM (active)
CCCn1c(=O)c2[nH]c(-c3ccc(OCC(=O)O)cc3)nc2n(CCC)c1=O | inactive | inactive | inactive | inactive
COc1ccc(C(=O)Nc2ncc(-c3ccc(C(=O)O)cc3)s2)cc1 | inactive | inactive | 10.7 µM (active) | 1.63 µM (active)
CC(C)S(=O)(=O)N[C@H]1CCOC[C@@H]1c1ccc(-c2ccc(C#N)s2)cc1 | inactive | 10.7 µM (active) | 0.213 µM (active) | inactive
CC[C@@H](N)CNc1ccnc(-c2cc(-c3cnn(C)c3)ccc2O)n1 | inactive | 9.52 µM (active) | 13.5 µM (active) | 1.29 µM (active)
CCCCc1ccc(C(=O)Nc2cc(-c3ccc(Cl)cc3)nn2-c2ccc(Cl)cc2)cc1 | inactive | inactive | inactive | inactive
O=C(CCc1nnc2n(Cc3ccc(Cl)cc3)c(=O)c3ccccc3n12)NCCC1=CCCCC1 | inactive | 7.56 µM (active) |  | inactive
CCOc1ccc(NC(=S)N2CCC(C(O)(c3ccccc3)c3ccccc3)CC2)cc1 | inactive | 2.68 µM (active) | 9.52 µM (active) | inactive
COCCOc1ccc(N2CCN(CCn3ncc4c3nc(N)n3nc(-c5ccco5)nc43)CC2)cc1 | inactive | inactive | inactive | inactive
C[C@@H]1CN(Cc2ncccn2)C[C@H]1c1nc2c(cnn2C2CCOCC2)c(=O)[nH]1 | inactive | inactive | inactive | inactive
Cn1nnc(-c2ccc(-c3ccc(N4C[C@H](CO)OC4=O)cc3F)cn2)n1 | inactive | inactive |  | inactive
CCN1CCN(Cc2ccc(NC(=O)c3ccc(C)c(/C=C/c4cnc5[nH]ccc5c4OC)c3)cc2C(F)(F)F)CC1 | inactive | 6.74 µM (active) | 12 µM (active) | 129 nM (active) and 1.05 µM (active)

Source: PubChem BioAssay (NCATS)
